Sampled rows, rich in hits. Any-hit rate of the full collection: about 17%.
DT40 TDP1 no CPT = qHTS for Inhibitors of human tyrosyl-DNA phosphodiesterase 1 (TDP1): qHTS in cells in absence of CPT; DT40 Tdp1-/- hTDP1 cells, no CPT, ATP luminescence, 48 h; Potency, µM (titrated, usually from 46.2 µM), usual class: inhibitors; 420,000 compounds, 15% hits; AID 686978, 2013; further: nearly all actives have a fitted effect of over 55% in size
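Compound effects on proliferation are scored in DT40 Tdp1-/-;hTDP1 cells in the absence of CPT. ATP levels (CellTiter-Glo luminescence) are recorded after a ≥48 hr, 37 °C incubation.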
HT1080-NT tox = kills 2HG-producing HT-1080-NT fibrosarcoma cells; 360,000 compounds, 1.6% hits; HT-1080-NT fibrosarcoma viability, CellTiter-Glo ATP luminescence, 48 h; AID 686970; Potency, µM (titrated, usually from 46.1 µM), usual class: cytotoxic;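 further: NT is the 2HG producing partner of a matched IDH1 knockdown line; nearly all actives have a fitted effect of over 55% in size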
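A 48-hour cytotoxicity screen used HT-1080-NT cells plated 2 hours before compound delivery. ATP-based CellTiter-Glo luminescence measured viability, normalized to DMSO and no-cell controls.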
HT1080 IDH1KD tx = toxicity to HT-1080 IDH1 knockdown cells (counter line) | Potency, µM (top dose mostly 46.1 µM), hits mostly cytotoxic | HT-1080 IDH1 knockdown viability, ATP luminescence, 48 h | 360,000 compounds, 2% hits | AID 686971
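Viability of IDH1-knockdown HT-1080 fibrosarcoma cells was assessed by CellTiter-Glo after 48 h at 37 °C with titrated compound; concentration-effect curves were classified by fit quality and response size.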
HepG2 tox = counter-screen for TGF-b inhibitors: cytotoxicity in HepG2 cells; HepG2 CAGA-GFP viability, ATP luminescence, 18 h; Potency, µM (top dose mostly 46.1 µM), hits mostly cytotoxic; 410,000 compounds, 0.76% hits; AID 588856
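CellTiter-Glo luminescence gave cytotoxicity after 18 hours at 37 degrees C. The cells were HepG2 CAGA-GFP in 1% FBS DMEM, stimulated with 500 pg/mL TGF-beta after compound addition. %Activity was normalised to no-cell wells (complete cell-killing) and DMSO (no toxicity), and curves were fitted and classified.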
DT40 TDP1 CPT = DT40-hTDP1 cell growth loss with CPT. chicken DT40 Tdp1-/-;hTDP1 cells + 20 nM CPT, ATP luminescence, 48 h. Potency, µM (doses to about 46.2 µM), most hits filed as inhibitors. AID 686979. 420,000 compounds, 12% hits; further: nearly all actives have a fitted effect of over 55% in size
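Chicken DT40 Tdp1-/- cells complemented with human TDP1, 400 cells/well, exposed to compounds plus 20 nM camptothecin for at least 48 h at 37 C; viability read as ATP content by CellTiter-Glo luminescence.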
TGFb SMAD3 inh = inhibitors of TGF-b signaling. 410,000 compounds, 1.2% hits. AID 588855. HepG2 CAGA-GFP TGF-b/SMAD3 reporter, GFP fluorescence, 18 h; TGF-beta stimulated, 500 pg/mL final. Potency, µM (doses to about 46.1 µM), usual class: inhibitors; further: nearly all actives have a fitted effect of over 65% in size
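Using HEPG2 CAGA-GFP reporter cells at 1000 cells/well, we pinned test compounds, stimulated with recombinant TGF-beta (500 pg/mL final) and measured total well GFP after 18 h.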
Each line names hits and unclear results; the compound was inactive in the other large screens. The call rests on the fitted dose curve; in most records, active means well fitted curve in the direction sought with a large enough effect; inconclusive means small, poorly fitted or top-dose-only effect, or another doubt; inactive means no such curve, though single readings can be large; an effect the other way counts as inactive or inconclusive.

O=C(NNCS(=O)(=O)O)c1ccncc1	none (no result: HT1080-NT tox, HT1080 IDH1KD tx, HepG2 tox, TGFb SMAD3 inh)
CCCN(CC(=O)Nc1ccccc1OC)C(=O)c1ccc(COc2ccccc2)o1	DT40 TDP1 no CPT inconclusive, DT40 TDP1 CPT 16µM
Cc1ccc(NC(=O)CSc2nnc(-c3ccoc3C)n2CCCN(C)C)cc1Cl	none
O=C(c1cccc(F)c1)N1CCC2(CCCN(c3ccccc3)C2)CC1	DT40 TDP1 no CPT inconclusive (no result: HT1080-NT tox, HT1080 IDH1KD tx, HepG2 tox, TGFb SMAD3 inh)
COc1ccccc1NC(=O)Nc1nc(CC(=O)NCc2c(F)cccc2F)cs1	DT40 TDP1 no CPT 21µM, DT40 TDP1 CPT inconclusive
COc1ccc(Br)cc1Cn1nnc(C(=O)Nc2ccc3c(c2)OCCO3)c1N	DT40 TDP1 no CPT 26µM, HT1080-NT tox inconclusive, HT1080 IDH1KD tx inconclusive, DT40 TDP1 CPT inconclusive
O=C(C1CCCN(S(=O)(=O)c2cccc3nonc23)C1)N1CCN(c2cccc(Cl)c2)CC1 (stereo not drawn)	DT40 TDP1 no CPT 23µM, DT40 TDP1 CPT 16µM, TGFb SMAD3 inh inconclusive
Cc1cccc(C(=O)Nc2ccc(C(=O)OCc3cc(=O)n4nc(CC(C)C)sc4n3)cc2)c1	DT40 TDP1 no CPT inconclusive (no result: HT1080-NT tox, HT1080 IDH1KD tx)
O=C(c1ccccc1Br)N1CCN(c2ccc([N+](=O)[O-])c(N3CCOCC3)c2)CC1	none
COCCN(C(=O)COC(=O)c1ccc(Cl)s1)c1c(N)n(Cc2ccccc2)c(=O)[nH]c1=O	none
COc1ccc(CNC(=O)C(=O)NCCC2CCCCN2S(=O)(=O)c2cccs2)cc1 (stereo not drawn)	DT40 TDP1 no CPT inconclusive, DT40 TDP1 CPT inconclusive
CC(C)c1ccc(O)c(NC(=S)NC(=O)c2ccc3c(c2)OCO3)c1	DT40 TDP1 no CPT 15µM, HT1080-NT tox inconclusive, HT1080 IDH1KD tx 15µM, DT40 TDP1 CPT 13µM, TGFb SMAD3 inh 14µM
COc1ccc(-c2noc(N3CCC(C(=O)N(C)c4cc(Cl)ccc4OC)CC3)n2)cc1	DT40 TDP1 no CPT inconclusive, DT40 TDP1 CPT 16µM, TGFb SMAD3 inh inconclusive (no result: HT1080-NT tox, HT1080 IDH1KD tx)
Cc1cc(=O)oc2c3c(cc(OCC(=O)NCC4CCC(C(=O)O)CC4)c12)OC(C)(C)CC3 (stereo not drawn)	none
Cn1c(Cc2ccccc2)n[nH]c1=S	none
CC(=O)C(C)n1c(CN(C)Cc2ccccc2)nc2c1c(=O)n(C)c(=O)n2C (stereo not drawn)	DT40 TDP1 no CPT 8.2µM, DT40 TDP1 CPT 8.2µM
CCc1nc2ccc(C(=O)NCC3CCCCC3)cn2c1N(C)Cc1nccs1	DT40 TDP1 no CPT 21µM, DT40 TDP1 CPT 16µM
C=C1CC[C@@H]2[C@](C)(CCC[C@@]2(C)/C=C/[C@@H](O)C(C)(C)O)[C@H]1CC(=O)NCCS(=O)(=O)O	none
CC(C)Oc1ccc(CNC(=O)C2CCCCN2S(=O)(=O)c2ccc(F)cc2)cc1 (stereo not drawn)	TGFb SMAD3 inh inconclusive (no result: HT1080-NT tox, HT1080 IDH1KD tx)
Cc1cc(N2CCN(c3ccccc3)CC2)nc(-c2ccccc2)n1	DT40 TDP1 no CPT 10.3µM, DT40 TDP1 CPT 23.1µM
Cc1ccc(C)c(N2CCN(S(=O)(=O)c3cc(C(=O)Nc4cc(Cl)cc(Cl)c4)ccc3F)CC2)c1	DT40 TDP1 no CPT 16µM, DT40 TDP1 CPT 12µM (no result: HT1080-NT tox, HT1080 IDH1KD tx)
CCSc1ncc(Cl)c(C(=O)Nc2ccc(S(=O)(=O)N(C)c3ccccc3)cc2)n1	DT40 TDP1 no CPT 12µM, DT40 TDP1 CPT 12µM (no result: HT1080-NT tox, HT1080 IDH1KD tx)
CN(C)CCN[C@H]1CCC2C3CC=C4C[C@@H](O)CC[C@]4(C)C3CC[C@@]21C (stereo partly drawn)	DT40 TDP1 no CPT 3.26µM, DT40 TDP1 CPT 5.8µM
NC(=O)CN1CCN(CCN2C(=O)c3cccc4cccc(c34)C2=O)CC1	none
Cc1ccc(N2CCN(S(=O)(=O)c3cc(C(=O)Nc4cc(Cl)cc(Cl)c4)ccc3F)CC2C)cc1 (stereo not drawn)	DT40 TDP1 no CPT 16µM, DT40 TDP1 CPT inconclusive, TGFb SMAD3 inh inconclusive (no result: HT1080-NT tox, HT1080 IDH1KD tx)
CC(C)OCCCNC1=C(Cl)C(=O)c2ccccc2C1=O	DT40 TDP1 no CPT inconclusive, HT1080 IDH1KD tx inconclusive, DT40 TDP1 CPT inconclusive, TGFb SMAD3 inh inconclusive
CN(C(=O)CSc1nc2ccc(NC(=O)COc3ccc(F)cc3)cc2s1)c1ccccc1	DT40 TDP1 no CPT 4.6µM, DT40 TDP1 CPT 5.8µM (no result: HT1080-NT tox, HT1080 IDH1KD tx, TGFb SMAD3 inh)
O=C([C@H]1O[C@@H](n2ccc(=O)[nH]c2=O)[C@H](O)[C@@H]1O)N1CCC(F)(F)CC1	HT1080-NT tox inconclusive
CC(C)C(=O)N1CCN(c2ccc([N+](=O)[O-])c(NC(C)c3ccccc3)c2)CC1 (stereo not drawn)	DT40 TDP1 no CPT 16.4µM, HT1080-NT tox inconclusive, DT40 TDP1 CPT inconclusive, TGFb SMAD3 inh inconclusive
CNc1c(NC(=O)c2ccc(OC)c(OC)c2)c(=O)oc2ccccc12	none (no result: HT1080-NT tox, HT1080 IDH1KD tx)
O=C(C1CCN(S(=O)(=O)c2cccc3nonc23)CC1)N1CCN(c2cccc(Cl)c2)CC1	DT40 TDP1 no CPT 15µM, DT40 TDP1 CPT 26µM, TGFb SMAD3 inh inconclusive (no result: HT1080-NT tox, HT1080 IDH1KD tx)
FC(F)Oc1ccc(NC(=S)Nn2cnnc2)cc1	DT40 TDP1 no CPT inconclusive, DT40 TDP1 CPT inconclusive, TGFb SMAD3 inh 16µM
COc1ccc2[nH]c(=O)c(CN(c3ccccc3OC)S(=O)(=O)c3ccccc3)cc2c1	DT40 TDP1 no CPT 15µM, DT40 TDP1 CPT 16µM
CC(C)(C)c1ccc(S(=O)(=O)NC(=O)C2(C)CCN2C(=O)c2cccc3ccccc23)cc1 (stereo not drawn)	none
COc1ccc(N2CCN(C(=O)c3c(-c4ccccc4)noc3C)CC2)cc1	DT40 TDP1 no CPT inconclusive, DT40 TDP1 CPT inconclusive
COc1cc(C(=O)N/N=C(\C)c2ccc3c(c2)OCO3)cc(OC)c1OC	DT40 TDP1 no CPT 1.6µM, HT1080-NT tox 2.1µM, HT1080 IDH1KD tx 3.7µM, DT40 TDP1 CPT 1.6µM, TGFb SMAD3 inh inconclusive
C#CC[N+](C)(C)CC#Cc1ccc(C)cc1	HT1080-NT tox inconclusive, HT1080 IDH1KD tx inconclusive
CC1=C(C(=O)N2CCCCCC2)CC(CC(=O)NCCN2CCOCC2)C(=O)N1Cc1ccc(C(C)(C)C)cc1 (stereo not drawn)	DT40 TDP1 no CPT inconclusive (no result: HepG2 tox, TGFb SMAD3 inh)
Cc1nn(C)c(C)c1S(=O)(=O)N1CCCC(C(=O)NC2CCCCCC2)C1 (stereo not drawn)	DT40 TDP1 no CPT inconclusive, DT40 TDP1 CPT 18µM
O=C(Cn1c(=O)n(Cc2ccc(Cl)cc2)c(=O)c2cccnc21)Nc1ccccc1C(F)(F)F	DT40 TDP1 no CPT inconclusive, DT40 TDP1 CPT inconclusive (no result: HT1080-NT tox, HT1080 IDH1KD tx)

Compound activity (PubChem)
